We go through 17 sequences from the OligoGym collection.
Also: reference of the scale not given here.

For this test, the target named is ADD2. Kind of test: pooled miR-30 sensor sort-seq; sequence = guide strand. To be noted: shRNA.
In turn, TTTCTGTCTTCTTAGTACCTTC had a sensor-assay potency score (higher = more potent) of -0.453.

Consider TTGTTCTCGAATCTTGTTCCTC, for which the sensor-assay potency score (higher = more potent) is -0.198.

As to TTCTAGTTTCTTCCTCTCCACC, the sensor-assay potency score (higher = more potent) was -1.02.

Consider TTTAGTTTTGAAGTGCCTGAGA, for which the sensor-assay potency score (higher = more potent) was -0.472.

For the sequence TCTGTTGTTTTGATCCTCCTTA, the sensor-assay potency score (higher = more potent) amounted to 0.276.

As for TTGATAGGCGTCATCATGGAGA, the sensor-assay potency score (higher = more potent) is -0.575.

The sequence TTGGCTAGTCACTTTGAGCAGC displayed a sensor-assay potency score (higher = more potent) of -0.569.

With TTTGTCTCTGCCTCCTTCGCTG, the sensor-assay potency score (higher = more potent) was -0.0606.

In turn, TCAAGTTCTAGTTTCTTCCTCT had a sensor-assay potency score (higher = more potent) of 0.727.

The sequence TTAGAGGTATCAACATCCGTGT yielded a sensor-assay potency score (higher = more potent) of -0.242.

TTAAATGTAGAGATAGCTCCAT had a sensor-assay potency score (higher = more potent) of 0.598.

TTTCTCTCCATCAAGTTCTAGT displayed a sensor-assay potency score (higher = more potent) of -0.228.

Consider TCGGTAGACACTGCTGATCTTG, for which the sensor-assay potency score (higher = more potent) was -0.972.

As for TTCCTCTCCACCTCTTTCTTGT, the sensor-assay potency score (higher = more potent) was -0.367.

In the case of TTCACTGCAAGAAACTCCCTTA, the sensor-assay potency score (higher = more potent) worked out at 0.39.

As to TTGCTTGTTTCTGTCTTCTTAG, the sensor-assay potency score (higher = more potent) was -0.81.

Sequence TAAATGTAGAGATAGCTCCATC had a sensor-assay potency score (higher = more potent) of -0.556.
